Rows were chosen to be rich in hits. Some 10% of all compounds tested hit in one or more screens of this group.
VDR inh – Inhibitors of the vitamin D receptor (VDR): qHTS. Potency, µM, for inactives: max response, negative = inhibition, most hits filed as inhibitors. AID 504847, 2011. VDR-SRC2-3 peptide fluorescence polarization, 2 h. actives 0.93% (n = 400,000). Vitamin D3 receptor (Homo sapiens), P11473; also: potency is read from the fitted curve at half-maximal effect
Target sequence (P11473 whole entry, looked up): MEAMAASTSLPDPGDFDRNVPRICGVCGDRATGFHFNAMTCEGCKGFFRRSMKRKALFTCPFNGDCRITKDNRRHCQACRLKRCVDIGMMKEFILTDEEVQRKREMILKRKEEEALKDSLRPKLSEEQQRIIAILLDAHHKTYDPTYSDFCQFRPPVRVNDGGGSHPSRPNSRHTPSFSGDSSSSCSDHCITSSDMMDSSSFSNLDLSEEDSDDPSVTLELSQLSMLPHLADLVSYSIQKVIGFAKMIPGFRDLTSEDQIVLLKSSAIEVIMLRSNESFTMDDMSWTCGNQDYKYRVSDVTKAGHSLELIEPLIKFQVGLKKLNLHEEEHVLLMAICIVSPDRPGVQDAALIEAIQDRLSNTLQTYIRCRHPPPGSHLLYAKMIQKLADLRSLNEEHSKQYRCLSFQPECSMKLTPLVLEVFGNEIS
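Fluorescence polarization assay of small-molecule disruption of VDR binding to coregulator peptide SRC2-3. Compounds and controls pin-transferred, then read after 2 h incubation at ambient room temperature.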
PLK1 PBD inh – qHTS for Inhibitors of PLK1-PDB (polo-like kinase 1 - polo-box domain): Primary Screen | Plk1 PBD binding of FITC phosphopeptide, fluorescence polarization | Potency, µM, without a hit: max response, negative = inhibition, actives largely listed as inhibitors | actives 2.8% (n = 360,000); also: potency is read from the fitted curve at half-maximal effect; series mostly up to about 57 µM; nearly all actives have a fitted effect of over 65% in size
Mm-Cpn inhibitor – Inhibitors of TCP-1 ring complex (TRiC) of Methanococcus maripaludis (MmCpn): qHTS | Chaperonin Mm-Cpn (Methanococcus maripaludis) | Potency, µM (highest dose often 76.9 µM), for inactives: at the highest dose activity, negative = inhibition, most hits filed as inhibitors | purified Mm-Cpn ATPase, ADP Transcreener TR-FRET | actives 0.031% (n = 330,000); also: potency is read from the fitted curve at half-maximal effect; nearly all actives have a fitted effect of over 80% in size
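Purified archaeal Mm-CPN (25nM final) preincubated 10 min at 37degC with compound, then 10uM ATP for 30 min at 37degC; ADP measured by HTRF Transcreener TR-FRET; buffer 30 mM TRIS pH 7.4, 100mM KCl, 5mM MgCl2, 1mM DTT.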
G9a block – qHTS Assay for Inhibitors of Histone Lysine Methyltransferase G9a | G9a H3K9 monomethylation, AlphaScreen, 2 h | Histone-lysine N-methyltransferase EHMT2 (Homo sapiens), Q96KQ7 | AID 504332, 2011 | actives 8.8% (n = 350,000) | Potency, µM (doses to about 102 µM), without a hit: top-dose activity, negative = inhibition, most hits filed as inhibitors; also: potency is read from the fitted curve at half-maximal effect; nearly all actives have a fitted effect of over 75% in size
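G9a (20 nM) was preincubated 15 min with compound, then reacted 2 h at room temperature with 500 nM biotin-H3K9 peptide and 20 µM SAM. Monomethyl-H3K9 detected by AlphaScreen using anti-H3K9me1 antibody.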
Sfp inh – qHTS Assay for Inhibitors of Bacillus subtilis Sfp phosphopantetheinyl transferase (PPTase); actives 3.5% (n = 310,000); 4'-phosphopantetheinyl transferase ffp (Bacillus subtilis), Q9F4F7; Potency, µM, for inactives: largest response in the series, negative = inhibition, usual class: inhibitors; Biochemical Sfp PPTase activity, qHTS;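 also: the enzyme is Sfp with the accession as filed and its product quenches rhodamine fluorescence; potency is read from the fitted curve at half-maximal effect; 0% = enzyme reaction without inhibitor and -100% = no enzyme wells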
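Fluorescence-quenching assay: 15 nM Sfp-PPTase preincubated 15 min at room temperature with compound, then 5 uM rhodamine-CoA and 12.5 uM BHQ-2-labelled YbbR peptide added. Fluorescence (ex 525/em 598 nm) read at start and after 30 min; difference gives rate.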
CCT modulator – High-Throughput Screening for Modulators of Cytosolic Chaperonin Activity | actives 0.3% (n = 360,000) | AID 651819, 2012 | purified chaperonin ATPase assay, HTRF ADP detection, 30 min | activity change, % (test concentration not listed), hits read low; in the data active = activity change below about -30%
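TRiC at 40 or 20 nM final (batch-dependent) in 30 mM Tris pH 7.4, 100 mM KCl, 5 mM MgCl2, 1 mM DTT, with compound at single 76 uM and 10 uM ATP, 30 min at 37 deg C. ADP detected by HTRF Transcreener, 665/615 ratio.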
* = called active by the depositor; ? = inconclusive; . = not tested or not shown; ! = a repeat was not active; [ ] = remark or other dose. Unless noted, calls follow the shape of the dose curve; as a rule, active = well fitted curve in the direction sought with a large enough effect; inconclusive = small, poorly fitted or top-dose-only effect, or another doubt; inactive = no such curve, though single readings can be large; an effect the other way counts as inactive or inconclusive. Unless noted, % is scaled to controls: 0 for no effect and ±100 for the full control effect.

SMILES	VDR inh	PLK1 PBD inh	Mm-Cpn inhibitor	G9a block	Sfp inh	CCT modulator
CCOC(=O)c1ccc(NC(=O)Cn2cnc3sc(C(=O)OCC)c(C)c3c2=O)cc1	11%	.	.	-1%[59 µM]	.	.
CC(=O)Nc1ccc(S(=O)(=O)N2CCN(CC3CC4C=CC3C4)CC2)cc1 (configuration not stated)	9%	-24%	1%	28µM*	?	-43*
Cc1nc2nc(C)c(CCC(=O)NCCCN3CCN(c4cccc(Cl)c4)CC3)c(C)n2n1	-16%	-4%	-3%	50µM*!	3%	2
O=C(Nc1nc(-c2ccc3c(c2)OCCO3)cs1)C1CC(=O)N(c2ccc3c(c2)OCCO3)C1 (configuration not stated)	-10%	.	.	.	.	.
Cc1cccc(Cn2cc3c(=O)n(CC(=O)Nc4ccc(C)c(F)c4)nc-3c3cc(F)ccc32)c1	9%	.	.	3%[59 µM]	.	.
C=CCNCCCOc1ccc(C)cc1Br	-18%	-4%	3%	0%[59 µM]	9%	-3
COC(=O)c1ccc(CSCc2ccc(C(=O)OC)o2)o1	-24%	-29%	3%	28%	4%	-1
N[C@H](Cc1ccc(Cl)cc1)C(=O)O	.	.	.	.	-28%	.
OC[C@H]1O[C@@H](n2cnc3c(N[C@H]4C[C@H]5CC[C@@H]4C5)ncnc32)[C@H](O)[C@@H]1O	1%	.	.	35%[59 µM]	7%	.
CCN(Cc1ccccc1)C(=O)c1cc2ccc3cccnc3c2[nH]1	-3%	.	.	-26%[59 µM]	.	.
CCn1cc(C(=O)N2CCN(c3ccc(OC)cc3)CC2)c(=O)c2cc(S(=O)(=O)N(C)C3CCCCC3)ccc21	5%	.	.	-3%[59 µM]	.	.
Cc1cc(OCCn2cnc3ccccc3c2=O)cc(C(C)C)c1	-30%	21µM*	0%	-2%[59 µM]	6%	-7
CCn1c(=O)n(CC)c2cc(N3CCCC3)c(NC(=O)c3cc(Cl)ccc3OC)cc21	-2%	-10%	1%	40µM*	?	0
CCOc1ccc(CNc2nc3nc(C)c(Cc4ccccc4)c(=O)n3[nH]2)cc1	18%	.	.	?	.	.
CCOC(=O)c1ccc(N2C(=O)c3[nH]nc(-c4ccc(C)cc4)c3C2c2ccc(O)c(OCC)c2)cc1 (configuration not stated)	-24%	.	.	-29%[59 µM]	.	.
O=C(CCN1C(=O)/C(=C/c2cccs2)SC1=S)Nc1ccc(C(=O)O)c(O)c1	9%	27µM*	1%	45µM*	-16%	-7
CCN1CCc2c(C#N)c(NCc3ccccc3)nc(N(CC)CC)c2C1	10%	-12%	-2%	50µM*	?	0
COc1cc(OC)c2c(-c3ccccc3)cc(=O)oc2c1C(CCN1CCCCC1)c1ccc(N(C)C)cc1 (configuration not stated)	-4%	-8%	0%	?	?	-2
Cn1cnnc1SCC(=O)Nc1ncc([N+](=O)[O-])s1	-17%	?	-2%	.	.	4
COC(=O)c1ccccc1NC(=O)C1(c2cccs2)CCOCC1	3%	.	.	-13%[59 µM]	.	.
CC1=C(C(=O)OC2CCCC2)C(c2ccc(F)cc2F)CC(=O)N1 (configuration not stated)	-2%	.	.	-3%[59 µM]	.	.
COc1ccccc1C=NN1C(=O)CSC1=S	-18%	-18%	.	.	.	-1
COc1ccc(N2C(=O)CC(Nc3ccc(C(=O)O)cc3)C2=O)cc1OC (configuration not stated)	-20%	-1%	0%	40µM*	13%	-1
CS(=O)(=O)N1CCN(Cc2ccc(C(F)(F)F)cc2)CC1	-3%	-4%	2%	3.2µM*	56µM*	-1
Cc1ccc(NC(=O)CNCCCN2CCOCC2)cc1S(=O)(=O)N1CCCCC1	3%	-3%	0%	14µM*	79µM*	-5
CC(C)c1ccc(S(=O)(=O)/N=C2\C=C(NS(=O)(=O)c3ccccc3)C(=O)c3ccccc32)cc1	79µM*	24µM*	-2%	6.3µM*	-17%	0

Source: PubChem BioAssay
